Laboratory results published in article PMC7819943, “Rice protein-binding microarrays: a tool to detect cis-acting elements near promoter regions in rice”.
Over roughly 68,000 sequences, “fluorescence intensity (a.u.)” has its median near 9,100; the highest 2% begin near 16,000. Only a selection was taken, and the highest values are over-represented in it overall.

Biological target: OsWRKY34 (Oryza sativa, UniProt Q0JBA9 1-250)
Assay: protein-binding microarray (RPBM); PBS, 2% BSA, 51.3 ng/ul salmon testes DNA, 50 uM zinc acetate, 200 nM TF, 25 C, 1 h; high values mean tight binding
Details: protein: recombinant; tags: N-terminal polyhistidine and DsRed monomer fusion (pET32a); label: CyDye5-dUTP incorporated in the synthesized complementary strand; 3' TTTTT single-stranded linker to array surface; dsDNA, one strand shown
How it was run: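 Ni–NTA purification followed expression in E. coli BL21-CodonPlus of transcription factors fused N-terminally to a polyhistidine tag and DsRed. At 200 nM in PBS with 2% BSA, salmon testes DNA and 50 µM zinc acetate, the protein was incubated for 1 h at 25 °C with a custom Agilent array that had been primer-extended with Cy5-dUTP and blocked with 2% BSA. After washing, the array was read on an Axon 4000B scanner. The binding signal is per-feature fluorescence intensity in arbitrary units.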

Chain of OsWRKY34 (Q0JBA9 entry or part of it): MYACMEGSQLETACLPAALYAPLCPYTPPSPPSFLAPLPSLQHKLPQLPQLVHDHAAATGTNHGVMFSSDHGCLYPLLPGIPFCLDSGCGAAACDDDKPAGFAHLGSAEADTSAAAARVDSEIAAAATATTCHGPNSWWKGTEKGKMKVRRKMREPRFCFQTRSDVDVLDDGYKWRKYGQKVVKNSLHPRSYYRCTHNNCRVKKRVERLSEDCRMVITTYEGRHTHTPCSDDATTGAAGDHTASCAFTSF

| Sequence | binding signal |
| --- | --- |
| ACTTCTTGCTGATCTTCTTGGACTGCTTTTGCACCTTCTTCGGAGTCACCTAGTGCAG | 9360 fluorescence intensity (a.u.) |
| CTCGTGCTGCTTCCACCCCTCCCTCGTCGCCTTGCCAGTTCGGAGTCACCTAGTGCAG | 9440 fluorescence intensity (a.u.) |
| CTGCCGAAGCAACGGATCTGAATCTACGTACCGAGCTTGTCGGAGTCACCTAGTGCAG | 64600 fluorescence intensity (a.u.) |
| ATATCTGCTTCTACGTCGTCTACGAAGCCGCCGAGACGTCCGGAGTCACCTAGTGCAG | 9320 fluorescence intensity (a.u.) |
| CCGCCGGACTCTCAAAATCCCAAGTCTCAACTCGATCAGCCGGAGTCACCTAGTGCAG | 8170 fluorescence intensity (a.u.) |
| CGTCTCCTCTCTCTCTCTCTCTCTCTCTCGCCTCCGCTTCCGGAGTCACCTAGTGCAG | 8240 fluorescence intensity (a.u.) |
| GCCGCCGCCGCCGCCCGCGCCGATCCCCATCCATCCCGCACGGAGTCACCTAGTGCAG | 8970 fluorescence intensity (a.u.) |
| TTAAAAAAAAGTCAACGATGATAAATATTTAGAGAGTGAGCGGAGTCACCTAGTGCAG | 13100 fluorescence intensity (a.u.) |
| CTCTCTCTATCCATCTCTTTCTCTCTCTCTTACACAACAACGGAGTCACCTAGTGCAG | 8150 fluorescence intensity (a.u.) |
| GCGCCCTCCGACTCCGACGGCTTCTTGTTCTCGTTGACGCCGGAGTCACCTAGTGCAG | 8950 fluorescence intensity (a.u.) |
| TACCGATGGGGCTCTTATACTCCAACTCTTGCCCTGTTTACGGAGTCACCTAGTGCAG | 9020 fluorescence intensity (a.u.) |
| GGGATGGATGTGCTGGGTTGGTGGCTGGTTGGCTGGCCGGCGGAGTCACCTAGTGCAG | 11000 fluorescence intensity (a.u.) |
| CAAATTAGATGTTATTTTGACTTTTTTTTACAATATTTGACGGAGTCACCTAGTGCAG | 10600 fluorescence intensity (a.u.) |
| CGTTGACTTTTTAGTACATGTTTGACCATTCGTCTTATTCCGGAGTCACCTAGTGCAG | 36100 fluorescence intensity (a.u.) |
| AACTAGGTCCCTCGGCGGTTTTGACTCCTGTTTTGTCCAACGGAGTCACCTAGTGCAG | 12500 fluorescence intensity (a.u.) |
| TCTCGCTCGTTTTACCGCAGCATTTTGTTGTTGCTCTAGCCGGAGTCACCTAGTGCAG | 8620 fluorescence intensity (a.u.) |
| CCAACTCCGAACGCCTCTTCTTCTCCTCACCGCCGCCGAACGGAGTCACCTAGTGCAG | 9650 fluorescence intensity (a.u.) |
| TCATTGCTCTCTGTGTTTCTCCGCTATGCCGCCACGTCTTCGGAGTCACCTAGTGCAG | 16700 fluorescence intensity (a.u.) |
| TTGTTGGGTGGGGACGTGGGGTGGGGTTCATGGAGTGGTTCGGAGTCACCTAGTGCAG | 24800 fluorescence intensity (a.u.) |
| TTCCTTTTGTGTTGTTTCCCTTTCAGTTTCATCTTTTGCTCGGAGTCACCTAGTGCAG | 8110 fluorescence intensity (a.u.) |
| ACCGTGTCGAGCTATGTCTCCTCATCCTCGCTATGTTTCACGGAGTCACCTAGTGCAG | 14800 fluorescence intensity (a.u.) |
| CTAGCTTCGCCATCCACATTCTTCTTGCTTCTTGCTCCTCCGGAGTCACCTAGTGCAG | 12700 fluorescence intensity (a.u.) |
| TGCTTGCTTGCTTGGTTTGATTGGTGGAGGTGGGAGGAGTCGGAGTCACCTAGTGCAG | 8520 fluorescence intensity (a.u.) |
